aSyn UTR act: Activators via SNCA 5'UTR binding, MLPCN. alpha-synuclein 5'UTR reporter, activators screen. activity score, % (tested at 7.5 µM), hits read low. hit rate 7.1% among 300,000; in the data active means activity score below about -60%
A number is an active result. Only a sample is shown.

`CCn1cc(C(=O)NCCCN(C)C)c(=O)c2cc(F)c(N3CCN(C)CC3)cc21` gave aSyn UTR act -64.7.
`CCC(C)(C)C1CCC(=NNc2nc3ccccc3[nH]2)CC1` (stereo unspecified) gave aSyn UTR act -69.3.
Screening Cc1cc2ccc3ccccc3c2cc1CN(C)C returned aSyn UTR act -75.9.
Cc1cc(C(=O)Nc2ccc(OCc3ccccc3)cc2)c(C)o1 was read as aSyn UTR act -134.
O=C(NCc1ccco1)c1cccc(-c2nnc(-c3ccccc3)o2)c1 was read as aSyn UTR act -71.
CCOC(=O)c1c(C)[nH]c(C(=O)OCc2ccccc2F)c1C was read as aSyn UTR act -110.
`COC(=O)c1ccc(/C=N/Nc2nc3ccccc3[nH]2)cc1` gave aSyn UTR act -176.
`O=C(Nc1ccccc1Cl)c1cccs1` gave aSyn UTR act -70.9.
Screening Nc1nc(Nc2ccc(Cl)cc2)nc(NCc2ccco2)c1[N+](=O)[O-] returned aSyn UTR act -74.6.
For Cc1ccc(NC(=O)C(=O)NCCCN2CCCC2=O)cc1 the results were aSyn UTR act -70.9.
`O=C(/C=C/c1ccccc1)Nc1cccnc1Cl` gave aSyn UTR act -84.
Screening CNC(C)C#Cc1ccc2c(=O)c3ccccc3oc2c1 (stereo unspecified) returned aSyn UTR act -244.
For CS(=O)(=O)c1ccc2sc(NC(=O)c3cc4ccccc4o3)nc2c1 the results were aSyn UTR act -96.
Cc1ccc(C(=O)c2cc([N+](=O)[O-])ccc2N2CCN(C)CC2)cc1 was read as aSyn UTR act inactive.
Nc1nonc1-c1noc(COc2ccccc2Cl)n1 was read as aSyn UTR act -161.7.
CCN(CC)c1ccc(/C=N/N2CCOCC2)c(O)c1 was read as aSyn UTR act -157.
c1ccc(CNc2nc(NCc3ccccc3)c3ccccc3n2)cc1 was read as aSyn UTR act inactive.
O=C(N/N=C/C(Br)=C/c1ccccc1)c1cnccn1 was read as aSyn UTR act -110.
COc1c(Cl)cc(Cl)cc1/C=C/C(=O)c1ccc(NC(=O)c2cccs2)cc1 was read as aSyn UTR act -114.8.
Screening Cc1cc(C(=O)CSc2nnnn2-c2ccccc2)c(C)n1CC1CCCO1 (stereo unspecified) returned aSyn UTR act -105.
Screening Cc1nc(-c2ccc(S(=O)(=O)Oc3ccccc3Cl)s2)cs1 returned aSyn UTR act -68.
For N#CCC(=O)N/N=C\c1ccc(OC/C=C/c2ccccc2)cc1 the results were aSyn UTR act -146.
Screening Cc1cccc(Nc2nn3c(=O)c4ccccc4nc3s2)c1 returned aSyn UTR act -160.
`O=C(NCc1ccncc1)C(=O)N/N=C/c1ccc(OCc2ccccc2)cc1` gave aSyn UTR act -93.
CNc1ncc(C(=O)c2ccc(F)cc2)s1 was read as aSyn UTR act -112.
For Brc1ccc(CSc2nnc(-c3ccco3)o2)cc1 the results were aSyn UTR act -78.0.
O=C(Nc1ccc2oc(-c3ccncc3)nc2c1)c1cccs1 was read as aSyn UTR act -113.6.
Screening COc1ccc(S(=O)(=O)N2c3ccc(F)cc3CCC2C)cc1 (stereo unspecified) returned aSyn UTR act inactive.
O=C(NCCc1ccc(O)cc1)c1ccc(Cl)cc1 was read as aSyn UTR act -121.3.
`CCC1=NN2C(=N)/C(=C\c3ccc(OCCOc4ccccc4)c(OC)c3)C(=O)N=C2S1` gave aSyn UTR act -125.0.
Screening COc1ccc(NC(=O)c2cc3ccccc3cc2OC)cc1OC returned aSyn UTR act -70.
Screening Cc1ccsc1/C=N/NC(=O)c1ccc2ccccc2c1 returned aSyn UTR act -216.
CC(C)CC1c2[nH]c3ccccc3c2CCN1C(=O)c1cnccn1 (stereo unspecified) was read as aSyn UTR act -95.
Screening CCOC(=O)c1sc2nccc(N(C)C)c2c1N=CNOCc1ccccc1 returned aSyn UTR act -91.9.
Cc1ccc2nc(N/C(=N/S(=O)(=O)c3ccc(F)cc3)c3ccccc3)sc2c1 was read as aSyn UTR act -107.
Screening Cn1c(SCC(=O)c2ccccc2)nnc1-c1cccc(N)c1 returned aSyn UTR act -62.
`COc1ccc(Cc2nc(-c3ccc(NC(=O)c4cccnc4)cc3)no2)cc1` gave aSyn UTR act inactive.
For O=C(Nc1ccc2nc3n(c(=O)c2c1)CCCC3)c1ccccc1F the results were aSyn UTR act -67.
`N/C(=N\OC(=O)C12CC3CC(CC(C3)C1)C2)c1ccccc1` gave aSyn UTR act -134.
`CCCCOc1ccccc1C1CC(=O)NC2=C1C(=O)CCC2` (stereo unspecified) gave aSyn UTR act inactive.
For O=C(/C=C/c1ccc([N+](=O)[O-])cc1)Nc1cccnc1 the results were aSyn UTR act -150.
COc1ccc(C(=O)Nc2ccnc(-c3cccnc3)n2)cc1 was read as aSyn UTR act -166.0.
Screening CC(C)Nc1ncnc2c1cnn2-c1ccc(Cl)cc1 returned aSyn UTR act inactive.
Screening Brc1ccc(Nc2nc(-c3cccnc3)cs2)cc1 returned aSyn UTR act -161.1.
`O=C(NNC(=O)c1cccs1)c1ccc2ccccc2c1` gave aSyn UTR act -71.
For Cc1ccc2nc(-c3ccc(NC(=S)NC4CC(C)(C)NC(C)(C)C4)cc3)sc2c1 the results were aSyn UTR act inactive.
Screening COc1ccc(-c2ccc(CO)o2)cc1N returned aSyn UTR act -82.
`Cc1cc(=O)[nH]c(N/N=C/c2ccc(-c3ccc(F)cc3)o2)n1` gave aSyn UTR act -70.
Cc1nc2ccccc2c(=O)n1/N=C/c1ccc([N+](=O)[O-])o1 was read as aSyn UTR act -64.
CC(NC(=O)c1noc2c1CCCCC2)c1ccccc1 (stereo unspecified) was read as aSyn UTR act -78.
Cc1ccc(NC(=S)Nc2ccc(OC(F)F)c(Cl)c2)cc1F was read as aSyn UTR act -105.
`O=C(Nc1c2c(nn1-c1ccc(F)cc1)CS(=O)(=O)C2)C1CCCC1` gave aSyn UTR act -62.2.
`CC(=O)Oc1ccccc1-c1nc(C)nc(N(C)C(C)=O)n1` gave aSyn UTR act -70.
Screening CCn1cnc2cc(NCc3nc4ccccc4n3Cc3ccccc3)ccc21 returned aSyn UTR act -138.0.
`CCc1c(C)sc(NC(=O)c2cc(C)on2)c1C#N` gave aSyn UTR act -103.2.
`Cc1ccc(SCC(=O)c2ccc[nH]2)cc1` gave aSyn UTR act -126.
Screening CSc1nnc2c(n1)[nH]c1c(C)cccc12 returned aSyn UTR act -107.
For NC(=O)c1cc2ccccc2o/c1=N/NC(=O)c1cccs1 the results were aSyn UTR act -63.4.
Screening Cc1ccc(/C=N/Nc2nc3ccccc3[nH]2)s1 returned aSyn UTR act -311.7.
CC(=O)Nc1cccc(-c2cc(C)c3cc4c(cc3n2)OCO4)c1 was read as aSyn UTR act -89.
`COc1ccccc1-c1noc(-c2ccco2)n1` gave aSyn UTR act -129.0.
Cc1ccc(-c2nc(N)n(C(=O)c3cccnc3)n2)cc1 was read as aSyn UTR act -77.0.
Cc1ccc(S(=O)(=O)N(C)c2ccc(OCC(=O)Nc3nc(-c4ccccc4)cs3)cc2)cc1 was read as aSyn UTR act -73.
O=C(NCCSc1ccccc1)c1ccc(Br)cc1 was read as aSyn UTR act -67.
For COc1ccc2cc(CN(CC3CCCO3)C(=O)Nc3ccccc3OC)c(=O)[nH]c2c1 (stereo unspecified) the results were aSyn UTR act inactive.
`Clc1ccc(-c2noc(CCCc3ccccc3)n2)cc1` gave aSyn UTR act -97.
For Cc1cccc(N(O)C(=O)Nc2cccc(Cl)c2)c1 the results were aSyn UTR act -109.
`O=C(Cc1cccs1)N/N=C/C=C\c1ccco1` gave aSyn UTR act -78.
`COc1ccccc1NS(=O)(=O)c1ccc(-c2cc(C)no2)s1` gave aSyn UTR act -101.8.
`Cc1ccc(-c2cc3ccccc3nc2N)cc1` gave aSyn UTR act -93.
